# Measurements reported in PubChem BioAssay (NCI).
# This is part of a sample that, as a whole, favours compounds with a hit. Of some 83,000 tested, about 20% had one in any assay.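 Assay: single dose, 48 h. Readout: percent growth (0 = no net growth; negative = cell death). Active: <10.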 Unmarked numbers belong to inactive results. Calls of active or inactive are those of the source.
# How the values were obtained:
# Experiment in all cases: NCI-60 one-dose screen, 48 h (100 = growth as untreated, 0 = no growth, -100 = all killed)
# SK-MEL-2 melanoma = details: 10 µM unless noted
# EKVX NSCLC = details: 10 µM unless noted
# SN12C renal = details: 10 µM unless noted
# UO-31 renal = details: 10 µM unless noted
# TK-10 renal = details: 10 µM unless noted
# ACHN renal = details: 10 µM unless noted
# CAKI-1 renal = details: 10 µM
# A498 renal = details: 10 µM unless noted
# CCRF-CEM leukemia = details: 10 µM unless noted
# MOLT-4 leukemia = details: 10 µM unless noted
# RPMI-8226 leukemia = details: 10 µM unless noted
# OVCAR-8 ovarian = details: 10 µM unless noted
# OVCAR-5 ovarian = details: 10 µM unless noted
# OVCAR-4 ovarian = details: 10 µM unless noted
# SK-OV-3 ovarian = details: 10 µM unless noted
# IGROV1 ovarian = details: 10 µM unless noted
# HS 578T breast = details: 10 µM unless noted
# NCI/ADR-RES ovarian = details: 10 µM unless noted
# SR leukemia = details: 10 µM unless noted
# OVCAR-3 ovarian = details: 10 µM unless noted
Structure (SMILES),growth (SK-MEL-2 melanoma),growth (EKVX NSCLC),growth (SN12C renal),growth (UO-31 renal),growth (TK-10 renal),growth (ACHN renal),growth (CAKI-1 renal),growth (A498 renal),growth (CCRF-CEM leukemia),growth (MOLT-4 leukemia),growth (RPMI-8226 leukemia),growth (OVCAR-8 ovarian),growth (OVCAR-5 ovarian),growth (OVCAR-4 ovarian),growth (SK-OV-3 ovarian),growth (IGROV1 ovarian),growth (HS 578T breast),growth (NCI/ADR-RES ovarian),growth (SR leukemia),growth (OVCAR-3 ovarian)
CC(=O)Nc1cccc(-n2cnc3cc(-c4ccc(O)cc4)ccc32)c1,29.2%,56.6%,38.1%,28.1%,72.6%,33%,23.3%,-32.6% (active),23.6%,21.5%,20.3%,28.8%,66.7%,66.4%,32.9%,41.1%,-17.1% (active),18.5%,–,–
CC1(C)CC[C@]2(C(=O)N3CCCNCC3)CC[C@]3(C)C(=CC[C@@H]4[C@@]5(C)CCC(=O)C(C)(C)[C@@H]5CC[C@]43C)[C@H]2C1,108%,103%,98.7%,95.3%,97.1%,105%,89%,109%,–,106%,98.7%,103%,104%,116%,115%,117%,106%,100%,–,–
Nc1cc(F)ccc1NC(=O)c1ccc(NC(=O)C/C=C/c2cccnc2)cn1,9.74% (active),49.7%,20.1%,5.53% (active),22.3%,31.3%,33.9%,-13.2% (active),–,24.7%,-3.11% (active),17.8%,21.4%,29.1%,34.9%,13.8%,21.1%,20.4%,24.6%,27.4%
Cc1ccc(-c2cc(-c3cccc4ccccc34)n3c(n2)nc2ccccc23)cc1,105%,78.7%,61.2%,37.9%,69.1%,24.8%,23.1%,52.5%,37.5%,4.63% (active),65.2%,58.4%,92.7%,–,100%,59.5%,56.5%,67.7%,–,–
CCN(CC)CCN1C(=O)c2c(c3c4cc(Br)ccc4[nH]c3c3ccc4ccccc4c23)C1=O,116%,-88.1% (active),-71.4% (active),-86.1% (active),-73% (active),-100% (active),12.8%,57.6%,–,-30.7% (active),-42.4% (active),-58.2% (active),-95.2% (active),36.6%,61.9%,-83.7% (active),-4.17% (active),-76.3% (active),-24.6% (active),–
COc1cc(/C=C/C(=O)c2ccc(NC(=O)COc3cccc4cccnc34)cc2)cc(OC)c1OC,96.5%,82%,75.4%,67.7%,147%,80.2%,84.8%,–,26.5%,41%,12.9%,79.7%,128%,84.3%,118%,69.4%,93.8%,71.7%,11.4%,47.9%
N#Cc1c(NC(=O)c2ccc(F)c(Cl)c2)sc2c1CCC(=O)C2,18.3%,13.1%,4.43% (active),-99% (active),15.3%,-98.8% (active),-67% (active),–,8.21% (active),3.13% (active),0.133% (active),16.6%,-14.6% (active),-52% (active),25.8%,-25.7% (active),-2.33% (active),-11.8% (active),0.0131% (active),-47.3% (active)
CC(c1ccccc1)N1C(=O)/C(=C/c2csc(C#N)n2)SC1=S (stereo unspecified),96.2%,98.5%,93.3%,64.8%,119%,87%,84.9%,–,10.5%,36.5%,41.8%,93.4%,107%,98.1%,108%,90.9%,–,97.5%,48.9%,55.5%
c1ccc(-c2c(-c3ccccc3)[n+](Cc3ccc4ccccc4c3)c(-c3ccccc3)n2Cc2ccc3ccccc3c2)cc1,-67.7% (active),-90.1% (active),-91.7% (active),-95.2% (active),-81.1% (active),-95.5% (active),-93.4% (active),–,-21.6% (active),-54.1% (active),-30.5% (active),-69.3% (active),-96.3% (active),-75% (active),-92.9% (active),-76.5% (active),-50.4% (active),-65.8% (active),-41.1% (active),-87.8% (active)
COc1cc(CNC(=O)Cc2ccccc2[N+](=O)[O-])ccc1OCC(=O)NO,104%,100%,99.5%,83.1%,122%,103%,90.4%,–,102%,107%,118%,101%,104%,116%,107%,108%,108%,106%,97.4%,126%
CCNC(=O)Oc1ccc(/C(=C(/C)c2ccccc2)c2ccc(OCCN3CCCC3)cc2)cc1,93.3%,77.3%,78.2%,61%,102%,86%,79.9%,–,64%,51.7%,33%,89.5%,82.3%,81.7%,95.8%,80.5%,78.4%,76.3%,32.3%,76.6%
COc1ccc2c(c1)c(-c1nnc(N)nc1-c1cn(C)c3ccccc13)cn2C,95.2%,92.7%,93.2%,70.8%,94.1%,94.5%,75.7%,–,93.9%,94.4%,105%,103%,86.5%,91.3%,102%,95.1%,–,90.5%,84.7%,96.8%
CN(C)c1ccc(/C=N/Nc2nc(N/N=C/c3ccc(N(C)C)cc3)nc(N3CCOCC3)n2)cc1,98.6%,95.4%,89.2%,90.7%,110%,104%,96%,–,13.3%,96.7%,35%,99%,110%,104%,110%,94.6%,97.6%,99.8%,-13.1% (active),109%
COC[C@]12CC[C@@H](C)[C@H](C)[C@H]1C1=CC[C@@H]3[C@@]4(C)CCCNC(C)(C)[C@@H]4CC[C@@]3(C)[C@]1(C)CC2,58.5%,57.8%,23.2%,60.2%,61.9%,30.7%,35%,–,17%,5.72% (active),2.86% (active),62.4%,61.6%,38%,85.4%,30.2%,74.3%,44.3%,-3.33% (active),41.4%
C#CCOc1ccc(C(Nc2ccc(Cl)cc2)c2nnnn2C2CCCCC2)cc1 (stereo unspecified),91.4%,53.9%,85.9%,64.9%,95%,96.2%,50.3%,–,91%,72.5%,76.9%,93.5%,85.5%,82.6%,98.2%,84.3%,79.9%,76.6%,81%,101%
COc1cc(C(=O)C[n+]2ccc3ccccc3c2)cc(OC)c1OC,102%,98.6%,90.4%,94.2%,112%,106%,92.6%,–,97%,106%,111%,100%,102%,104%,97.1%,95.8%,94%,101%,102%,105%
